Data published in PubChem BioAssay AID1159580 (chemical genetic matrix, 2015).
In all, about 5,500 compounds went through this assay and about 2,000 (36%) were called active. Another 18% or so got no clear call; they are omitted. Cut-off read from the data, not from the text of the source: active = normalized growth mostly below about 0.91 (no sharp cut-off); inconclusive = no clear call, values can overlap the other calls; inactive = mostly above about 0.92. The list shows a part of the results.

Experiment: chemical genetic growth profiling, strain panel (AID 1159580);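 note: tested at 20 µM; growth read once vehicle control cultures reached saturation at 30 °C; 1 = growth at the plate median or of vehicle wells; lower values mean less growth of the strain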
Details: growth OD

Measured: normalized growth

CCN(CC)CCOc1ccc2c(c1)C(=O)c1cc(OCCN(CC)CC)ccc1-2
inactive: S. cerevisiae deletion strains, locus YJR075W, strain HOC1, stronger effect = lower value 0.998 | S. cerevisiae deletion strains, locus YKL009W, strain mrt4, stronger effect = lower value 0.973 | S. cerevisiae deletion strains, locus YKL068W, stronger effect = lower value 0.975 | S. cerevisiae deletion strains, locus YKL085W, strain MDH1 (second series), stronger effect = lower value 1.02 | S. cerevisiae deletion strains, locus YKL085W, strain MDH1, stronger effect = lower value 1.02 | S. cerevisiae deletion strains, locus YKL160W, strain elf1, stronger effect = lower value 0.96 | S. cerevisiae deletion strains, locus YKL190W, strain CNB1, stronger effect = lower value 0.991 | S. cerevisiae deletion strains, locus YKR001C, strain vps1, stronger effect = lower value 0.986 | S. cerevisiae deletion strains, locus YKR026C, strain gcn3, stronger effect = lower value 0.98 | S. cerevisiae deletion strains, locus YKR091W, strain srl3, stronger effect = lower value 0.982 | S. cerevisiae deletion strains, locus YLL001W, strain dnm1, stronger effect = lower value 1.01 | S. cerevisiae deletion strains, locus YLL026W, stronger effect = lower value 0.992 | S. cerevisiae deletion strains, locus YLL041C, strain sdh2, stronger effect = lower value 0.998 | S. cerevisiae deletion strains, locus YLR027C, strain aat2, stronger effect = lower value 0.996 | S. cerevisiae deletion strains, locus YLR039C, strain RIC1, stronger effect = lower value 0.963 | S. cerevisiae deletion strains, locus YLR058C, strain SHM2, stronger effect = lower value 0.994 | S. cerevisiae deletion strains, locus YLR102C, strain apc9, stronger effect = lower value 0.975 | S. cerevisiae deletion strains, locus YLR113W, strain HOG1, stronger effect = lower value 0.988 | S. cerevisiae deletion strains, locus YLR221C, strain rsa3, stronger effect = lower value 0.993 | S. cerevisiae deletion strains, locus YLR258W, strain gsy2, stronger effect = lower value 0.979 | S. cerevisiae deletion strains, locus YLR262C, strain YPT6 (second series), stronger effect = lower value 1.05 | S. cerevisiae deletion strains, locus YLR262C, strain YPT6, stronger effect = lower value 0.96 | S. cerevisiae deletion strains, locus YLR268W, strain sec22, stronger effect = lower value 0.984 | S. cerevisiae deletion strains, locus YLR320W, strain mms22, stronger effect = lower value 0.995 | S. cerevisiae deletion strains, locus YLR330W, strain CHS5, stronger effect = lower value 0.988 | S. cerevisiae deletion strains, locus YLR342W, strain FKS1 (second series), stronger effect = lower value 1.01 | S. cerevisiae deletion strains, locus YLR342W, strain FKS1, stronger effect = lower value 0.981 | S. cerevisiae deletion strains, locus YLR357W, strain rsc2, stronger effect = lower value 0.963 | S. cerevisiae deletion strains, locus YLR370C, strain arc18, stronger effect = lower value 0.987 | S. cerevisiae deletion strains, locus YLR371W, strain rom2, stronger effect = lower value 0.961 | S. cerevisiae deletion strains, locus YLR384C, strain iki3, stronger effect = lower value 0.984 | S. cerevisiae deletion strains, locus YLR418C, strain cdc73, stronger effect = lower value 1.06 | S. cerevisiae deletion strains, locus YML016C, strain PPZ1, stronger effect = lower value 0.995 | S. cerevisiae deletion strains, locus YML032C, strain rad52, stronger effect = lower value 0.968 | S. cerevisiae deletion strains, locus YML120C, strain ndi1, stronger effect = lower value 0.985 | S. cerevisiae deletion strains, locus YML124C, strain tub3, stronger effect = lower value 0.987 | S. cerevisiae deletion strains, locus YMR058W, strain fet3, stronger effect = lower value 0.994 | S. cerevisiae deletion strains, locus YMR078C, strain ctf18, stronger effect = lower value 0.978 | S. cerevisiae deletion strains, locus YMR125W, strain sto1, stronger effect = lower value 0.978 | S. cerevisiae deletion strains, locus YMR129W, stronger effect = lower value 0.982 | S. cerevisiae deletion strains, locus YMR205C, strain PFK2, stronger effect = lower value 0.969 | S. cerevisiae deletion strains, locus YMR223W, strain ubp8, stronger effect = lower value 0.982 | S. cerevisiae deletion strains, locus YMR231W, strain pep5, stronger effect = lower value 0.99 | S. cerevisiae deletion strains, locus YMR263W, strain SAP30, stronger effect = lower value 1 | S. cerevisiae deletion strains, locus YMR307W, strain GAS1, stronger effect = lower value 1.09 | S. cerevisiae deletion strains, locus YNL067W, strain RPL9B, stronger effect = lower value 0.999 | S. cerevisiae deletion strains, locus YNL071W, strain lat1, stronger effect = lower value 0.988 | S. cerevisiae deletion strains, locus YNL128W, strain TEP1, stronger effect = lower value 0.987 | S. cerevisiae deletion strains, locus YNL153C, strain GIM3, stronger effect = lower value 1.01 | S. cerevisiae deletion strains, locus YNL183C, strain NPR1, stronger effect = lower value 0.939 | S. cerevisiae deletion strains, locus YNL209W, strain ssb2, stronger effect = lower value 0.976 | S. cerevisiae deletion strains, locus YNL233W, strain BNI4, stronger effect = lower value 1.02 | S. cerevisiae deletion strains, locus YNL248C, strain rpa49, stronger effect = lower value 0.98 | S. cerevisiae deletion strains, locus YNL250W, strain rad50, stronger effect = lower value 0.983 | S. cerevisiae deletion strains, locus YNL271C, strain bni1, stronger effect = lower value 0.993 | S. cerevisiae deletion strains, locus YNL298W, strain CLA4, stronger effect = lower value 0.971 | S. cerevisiae deletion strains, locus YNL307C, strain MCK1, stronger effect = lower value 0.975 | S. cerevisiae deletion strains, locus YNL322C, strain KRE1 (second series), stronger effect = lower value 0.96 | S. cerevisiae deletion strains, locus YNL322C, strain KRE1, stronger effect = lower value 0.983 | S. cerevisiae deletion strains, locus YNR049C, strain mso1, stronger effect = lower value 0.968 | S. cerevisiae deletion strains, locus YNR052C, strain pop2, stronger effect = lower value 0.975 | S. cerevisiae deletion strains, locus YOL006C, strain TOP1, stronger effect = lower value 1.02 | S. cerevisiae deletion strains, locus YOL012C, strain htz1 0.871 | S. cerevisiae deletion strains, locus YOL147C, strain pex11, stronger effect = lower value 0.992 | S. cerevisiae deletion strains, locus YOR001W, strain rrp6, stronger effect = lower value 0.988 | S. cerevisiae deletion strains, locus YOR061W, strain CKA2, stronger effect = lower value 0.994 | S. cerevisiae deletion strains, locus YOR069W, strain VPS5, stronger effect = lower value 0.996 | S. cerevisiae deletion strains, locus YOR070C, strain gyp1, stronger effect = lower value 0.989 | S. cerevisiae deletion strains, locus YOR080W, strain dia2, stronger effect = lower value 0.983 | S. cerevisiae deletion strains, locus YOR083W, strain WHI5, stronger effect = lower value 0.968 | S. cerevisiae deletion strains, locus YOR106W, strain vam3, stronger effect = lower value 0.944 | S. cerevisiae deletion strains, locus YOR136W, strain idh2, stronger effect = lower value 0.985 | S. cerevisiae deletion strains, locus YOR144C, strain elg1, stronger effect = lower value 0.97 | S. cerevisiae deletion strains, locus YOR184W, strain ser1, stronger effect = lower value 0.976 | S. cerevisiae deletion strains, locus YOR231W, strain MKK1, stronger effect = lower value 0.985 | S. cerevisiae deletion strains, locus YOR265W, strain rbl2, stronger effect = lower value 0.976 | S. cerevisiae deletion strains, locus YOR270C, strain vph1, stronger effect = lower value 1.07 | S. cerevisiae deletion strains, locus YOR290C, strain snf2, stronger effect = lower value 0.964 | S. cerevisiae deletion strains, locus YOR316C, strain cot1, stronger effect = lower value 0.995 | S. cerevisiae deletion strains, locus YPL051W, strain arl3, stronger effect = lower value 0.97 | S. cerevisiae deletion strains, locus YPL055C, strain LGE1, stronger effect = lower value 1.02 | S. cerevisiae deletion strains, locus YPL078C, strain atp4, stronger effect = lower value 0.981 | S. cerevisiae deletion strains, locus YPL106C, strain sse1, stronger effect = lower value 0.979 | S. cerevisiae deletion strains, locus YPL240C, strain hsp82, stronger effect = lower value 0.996 | S. cerevisiae deletion strains, locus YPL241C, strain CIN2, stronger effect = lower value 0.971 | S. cerevisiae deletion strains, locus YPL256C, strain CLN2, stronger effect = lower value 0.979 | S. cerevisiae deletion strains, locus YPR119W, strain clb2, stronger effect = lower value 0.988 | S. cerevisiae deletion strains, locus YPR141C, strain kar3, stronger effect = lower value 0.989 | S. cerevisiae deletion strains, locus YPR163C, strain tif3, stronger effect = lower value 0.97 | S. cerevisiae deletion strains, locus YPR167C, strain met16, stronger effect = lower value 1 | S. cerevisiae deletion strains, strain wtn01, stronger effect = lower value 0.993 | S. cerevisiae strains, strain wild type, stronger effect = lower value 0.995
